Among the data in PubChem BioAssay AID489025 (Southern Research Specialized Biocontainment Screening …, 2010) are outcome values, retold here.

The whole screen tested about 2,300 compounds, of which about 790 (34%) were called active. How the calls were made is not given here. Some of the results follow. Entries with a potency or affinity are not part of this list.

The assay in a line: THP-1 cell cytotoxicity, dose response, cytotoxicity control for non-replicating M. tuberculosis project (AID 489025). Conditions: THP-1 cell viability; series mostly up to 40 µM.
For the compound `NNC(=O)COc1cccc(Oc2ccccc2)c1`, the outcome was inactive.
With `CC(C(=O)OCC(=O)c1ccccc1)N1C(=O)C2C3CCC(C3)C2C1=O` (centres undefined) the entry was “inactive”; with `CC1=NN(C(=O)c2ccoc2C)C(O)(C(F)(F)F)C1` (centres undefined), “inactive”.
Then `CC1=NN(C(=O)c2csc(C)c2)C(O)(C(F)(F)F)C1` (centres undefined), with “inactive”.
Then `CCC(=O)c1ccc(OCC(=O)OCC(=O)c2cc(C)n(C3CC3)c2C)cc1`, with “inactive”.
Take `Cc1ccsc1C(=O)OCC(=O)NCCC1=CCCCC1`: the result was inactive.
For `NCCCN1CCOCC1`, the call was inactive.
For `O=C1CC(N2CCC(C(=O)N3CCCCC3)CC2)C(=O)N1` (centres undefined), the outcome was inactive.
With `COC(=O)c1cc(/C=C/c2ccccc2)on1` the entry was “inactive”; with `COc1ccc(C(=O)CC(=O)C(=O)NCCc2cccc(C)c2)cc1`, “inactive”; with `O=C1NC(=O)N(Cc2ccco2)C(=O)/C1=C\c1cccn1CCOc1ccc(Cl)cc1`, “inactive”.
Regarding `CC(=O)c1c(O)cc(=O)n(-c2ccccc2)c1-c1ccc(C)cc1`, the compound was classed as inactive.
Take `O=C(N/N=C/c1ccc(O)cc1)c1cccc(C(F)(F)F)c1`: the result was inactive.
With `O=C(Nc1nnc(C2=COCCO2)o1)c1cccc(C(F)(F)F)c1` the entry was “inactive”.
`Cc1cc(NC(=O)COC(=O)COc2ccc(C(=O)c3ccccc3)cc2)no1`: the compound was called inactive.
Then `CC1=NN(C(=O)c2ccccc2Cl)C(O)(c2ccccc2)C1` (centres undefined), with “inactive”; and `CC1=NN(C(=O)COc2ccccc2)C(O)(c2ccccc2)C1` (centres undefined), with “inactive”.
With `CC1=NN(C(=O)c2ccccc2F)C(O)(c2ccc(Cl)cc2)C1` (centres undefined), the call was inactive.
`CC1=NN(C(=O)c2ccc(C)o2)C(O)(c2ccccc2)C1` (centres undefined): the compound was called inactive.
With `CSc1ccc(COC(=O)CCS(=O)(=O)c2ccc(C)cc2)cc1` the entry was “inactive”.
Turning to `CCc1nnc(NC(=O)CN2CCN(c3ccccc3F)CC2)s1`, the result was inactive.
Then `CCOC(=O)COc1c(-c2ccc(OC)cc2)oc2ccccc2c1=O`, with “inactive”; and `O=C(OCc1nnc(-c2ccccc2)o1)c1cc([N+](=O)[O-])ccc1Cl`, with “inactive”; and `CCCOc1ccc(N2CC(C(=O)Nc3ccccc3F)CC2=O)cc1` (centres undefined), with “inactive”.
Regarding `O=C(NC(=S)N1CCN(Cc2ccc3c(c2)OCO3)CC1)c1ccc(Cl)cc1`, the result was inactive.
With `Nc1ccc(Nc2ccccc2)cc1` the entry was “inactive”; with `CC(C)=CCN1CCN(CCC2=C(C)CCCC2(C)C)CC1CCO` (centres undefined), “inactive”; with `CC(C)c1ccc(OCC(=O)NC2=NCCS2)cc1`, “inactive”.
With `O=C(Oc1ccccc1)c1ccc(NC(=O)c2ccco2)cc1` the entry was “inactive”; with `O=C(/C=C/Nc1ccccc1O)c1ccco1`, “inactive”.
Then `CC1=NN(C(=O)COc2ccccc2C)C(O)(c2ccc(Cl)cc2)C1` (centres undefined), with “inactive”; and `CC(C)(C)OC(=O)N/N=C\c1ccc(OC(=O)c2ccco2)cc1`, with “inactive”; and `O=C(Nc1nccs1)c1ccc(Br)cc1`, with “inactive”.
Consider `O=C(CNC(=O)c1ccc(Br)cc1)c1ccc(Br)cc1`, for which the outcome was inactive.
